In PubChem BioAssay AID1259376 (The Scripps Research Institute Molecular Screening Center, 2018):
The campaign covered roughly 4,700 compounds. About 360 (7.7%) were called active. Only a sample is shown. Unmarked numbers belong to inactive results.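 The calls were made as follows: active = inhibition above a cutoff derived from the DMSO control wells (cut at about 30% in these data); inactive = the rest.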

Assay: bead signal artefacts at single dose – biochemical, AlphaScreen, triplicate, counter-screen for MITF inhibitor project (AID 1259376)
Settings: LysRS AlphaScreen counterscreen, signal interference, at 2.6 µM, stronger effect = higher value

SMILES	inhibition
COc1cc(CN2CCN(Cc3ccco3)CC2)c([N+](=O)[O-])cc1OC	13%
CSc1ccc(CN2CCN(Cc3cccc(Oc4ccccc4)c3)CC2)cc1	6.5%
COc1ccc(COCC(O)CNCC(C)(C)CN(C)C)cc1OC (stereo not given)	3.11%
OCCOCCN1CCN(Cc2ccc(Cl)cc2)CC1	3.33%
COc1ccc(CN2CCN(Cc3ccccc3C(F)(F)F)CC2)cc1OC	17.4%
CCC(C)c1ccccc1NC(=O)CN(C)CC(=O)Nc1ccccc1SC (stereo not given)	3.28%
Cc1ccccc1NC(=O)NCCOc1cc(N2CCCC2)ncn1	13.1%
Cc1cc(S(=O)(=O)Nc2ccc3c(c2)OCCO3)ccc1-n1cnnn1	14%
COc1ccc2c(c1)CC(c1nc(Nc3ccc4cnccc4c3)c3ccccc3n1)CO2 (stereo not given)	8.8%
CCN1CCN(CC(=O)N/N=C/c2cccc(Cl)c2)CC1	3.65%
CCCCCCOC(=O)c1cc(C(=O)OCCCCCC)c(C)nc1C	-5.97%
O=S(=O)(c1ccc(F)cc1)N1CCN(Cc2ccccc2C(F)(F)F)CC1	12.8%
CCN(CC)CC(=O)Nc1c2c(nc3ccccc13)N(c1cccc(C)c1)CC2	1.32%
CN(CCc1ccccn1)Cc1cccnc1	22.1%
Cc1ccc(NC(=O)COC(=O)CCC(=O)Nc2sc3c(c2C(N)=O)CCC3)cc1F	6.94%
CCSc1ccccc1C(=O)N1CCN(c2ccc(-c3ccccn3)nn2)CC1	101% (active)
Cc1cc(C(C)(C)C)ccc1OCCN1CCNCC1	-9.28%
COc1ccc(CN2CCCC(C(=O)N3CCCCC3)C2)cc1 (stereo not given)	-1.29%
COc1ccc(Cn2nnc(C(=O)Nc3cccc(Cl)c3)c2N)cc1	14.3%
COc1cccc(OC)c1C(=O)N1CCN(Cc2cccnc2)CC1	14.3%
COc1ccc(C(=O)N2CCN(Cc3ccccc3C(F)(F)F)CC2)cc1OC	20.4%
Cc1ccc(C)n1C(Cc1ccccc1)C(=O)O (stereo not given)	-2%
COc1cccc(CN2CCN(C/C=C/c3ccccc3)CC2)c1OC	5.04%
COc1cc(CN2CCN(Cc3cccnc3)CC2)cc(OC)c1OC	18.8%
Cc1nc2sc(C(c3ccccc3Cl)N3CCC4(CC3)OCCO4)c(O)n2n1 (stereo not given)	13.3%

SMILES	inhibition
COc1ccc(Br)cc1CN1CCN(C(=O)c2cccnc2)CC1	-9.47%
COc1ccc(CN2CCN(C3CCC(C)CC3)CC2)c(OC)c1OC (stereo not given)	-12.1%
CCCCC(=O)NCc1ccc(F)cc1	10.9%
C[C@@H](OCc1ccccc1)[C@@H]1NC(=O)[C@H]2CN(C(=O)Nc3cccc(F)c3)CCN2C1=O	1.57%
COC(=O)CSc1nc(C2CC2)nc2ccccc12	9%
CN1CCC(N2CCN(c3ccccc3Cl)CC2)CC1	14.1%
N#C/C(=C/c1ccc(-c2ccc3c(c2)C(=O)NC3=O)o1)C(=O)O	13.4%
Cc1cccc(CSc2n[nH]c(=O)[nH]c2=O)c1	-7.01%
CC(C)(C)NCCOCCOc1ccc(Cl)c(Cl)c1	9.65%
Cc1ccc(C(C)C)c(OCC#CCN2CCNCC2)c1	14.9%
COc1ccc(OCCCC(=O)Oc2ccc(OC)cc2)cc1	3.96%
C=CCNC(=O)c1sc(=S)n(CC)c1N	-4.06%
CN(CCC(=O)O)Cc1cccc(Cl)c1	-6.2%
CCC(C)NCCOCCOc1cc(C)cc(C)c1C (stereo not given)	-2.01%
Cc1nc(NC2CC2)cc(-c2ccc(F)cc2)n1	14.2%
CC1CCC2C(=O)N(c3ccc(I)cc3)C(=O)C2C1 (stereo not given)	0.06%
c1ccc(CCCCNc2nccc(Nc3ccncn3)n2)cc1	9.16%
CN(C)c1cccc(Nc2ccc(-c3cccc(C=O)c3)cn2)c1	73.1% (active)
COc1cc(CN2CCN(Cc3ccc(OC)c(OC)c3)CC2)cc(OC)c1	1.7%
O=C(Nc1ccc2c(c1)OCO2)C(c1ccccc1)N(Cc1ccccc1)Cc1ccccc1 (stereo not given)	-2.62%
CC(=O)NS(=O)(=O)c1ccc(-c2ccc(C=C(C#N)C#N)o2)cc1	3.05%
c1cc2c(cc1CN1CCN(C3CCCCC3)CC1)OCO2	2.75%
Cc1cc(NC(=O)CSc2ccc(-c3ccccn3)nn2)no1	93.4% (active)
COc1cccc(/C=C(\C#N)c2nc3ccccc3[nH]2)c1OCc1ccc(Cl)cc1Cl	0.18%
COc1cc(N2CCOCC2)ccc1Nc1cc(Nc2ccccc2-n2cccn2)c(C(F)(F)F)cn1	8.51%

SMILES	inhibition
CC(C)c1ccc(C2/C(=C(/O)c3ccccc3)C(=O)C(=O)N2CCN(C)C)cc1 (stereo not given)	15.2%
Cc1nnc(N2CCC(Cc3ccccc3)CC2)c2ccccc12	6.39%
c1ccc(-c2ccccc2OCCNCCN2CCOCC2)cc1	24.1%
CCCn1c(C)cc(-c2csc(NC(=O)Cc3ccsc3)n2)c1C	12%
Cc1cc(NC(=O)CNCCCN(C)C)no1	1.07%
c1ccc(-n2cc(CN3CCOCC3)c(-c3ccc4c(c3)OCCO4)n2)cc1	10%
CCCS(=O)(=O)N1CCN(Cc2ccccc2Br)CC1	13.6%
COc1ccc(OCCn2ccnc2C)cc1	-3.46%
O=C1NC(c2ccccc2[N+](=O)[O-])C(C(=O)c2cccs2)C(O)(C(F)(F)F)N1 (stereo not given)	12.5%
COCc1nc2ccccc2n1CCc1noc(-c2ccco2)n1	-8.54%
O=C(CN1CCN(CC(=O)c2ccco2)CC1)Nc1ccc(Cl)c(Cl)c1	10.6%
COc1cccc(CN2CCN(Cc3ccc(C(F)(F)F)cc3)CC2)c1OC	-5.41%
CCOc1ccccc1N1CCN(Cc2cc(OC)c(O)c([N+](=O)[O-])c2)CC1	16.9%
CC(=O)c1ccc(NC(=O)C(C)NCc2ccc(C)cc2)cc1 (stereo not given)	15.9%
Cc1cccnc1NC(=O)CSc1nnc(COc2ccc(C(C)C)cc2)n1C	9.54%
Fc1cccc(CN2CCN(C3CCC(c4ccccc4)CC3)CC2)c1 (stereo not given)	21.8%
Clc1cccc(CN2CCN(C3CCCC3)CC2)c1	9.81%
CCN(Cc1ccccc1)Cc1ccc([N+](=O)[O-])cc1	-3.54%
O=C(Nc1ccc(-c2ccncc2)c(C(F)(F)F)c1)C1COc2ccccc2O1 (stereo not given)	5.92%
CC(=O)N1CCN(C(=O)c2ccc(N3CC4CC(C3)c3cccc(=O)n3C4)c(NC(=O)c3cccnc3)c2)CC1 (stereo not given)	-7.87%
COCCCN1C(=O)c2cccc3c(C(=O)c4ccccc4)ccc(c23)C1=O	12.9%
O=[N+]([O-])c1ccccc1CN1CCN(Cc2ccccc2C(F)(F)F)CC1	9.98%
O=c1c2ccccc2ncn1CCCCOc1ccccc1F	7.91%
Nc1ccc(S(=O)(=O)O)c2cc(S(=O)(=O)O)cc(O)c12	38.9% (active)
Cc1ccc(C(C)C)c(OCCN2CCNCC2)c1	-3.79%

SMILES	inhibition
COc1ccc2c(c1)CC(C(=O)Nc1ccc(-c3cn[nH]c3)cc1OCc1ccccc1)CO2 (stereo not given)	22.5%
COc1cc(Nc2ncnc3c2nc(N2CCOCC2)n3C(C)C)cc(OC)c1OC	13.7%
Cc1cccc(NC(=O)CNCCN2CCCCC2)c1C	12.4%
Cn1c(=NC(=O)COc2ccccc2)sc2cc(S(C)(=O)=O)ccc21	12.4%
Cn1c(-c2ccc(F)cc2)cnc1NCc1cccnc1	-4.79%
COc1ccc(CN2CCN(Cc3cc(OC)c(OC)c(OC)c3)CC2)cc1	14.7%
CC1CCN(S(=O)(=O)c2ccc(Cl)c(C(=O)Nc3ccccc3[N+](=O)[O-])c2)CC1	14.3%
CCCS(=O)(=O)N1CCN(Cc2ccc(OC)c(OCc3ccccc3)c2)CC1	9.8%
Cc1nc(NC(=O)c2cc(Br)ccc2Cl)sc1C	12.2%
CC(c1ccccn1)N(CCN(C)C)C(=S)Nc1ccccc1F (stereo not given)	100% (active)
COc1cc(CN(CCN(C)C)Cc2ccccc2)cc(OC)c1	2.44%
O=C(O)C1C2C=CC(O2)C1C(=O)Nc1nccs1 (stereo not given)	13.2%
O=C(CNCc1cccnc1)Nc1ccc(C(=O)N2CCCCC2)cc1	8.3%
CCN1CCN(CCOc2ccc(-c3ccccc3)cc2)CC1	9.15%
c1cc2c(cc1CN1CCN(C3CCCC3)CC1)OCO2	2.1%
COc1ccc(C(=O)NCCN2CCN(c3nc4c(C)c(C)ccc4s3)CC2)cc1	-2.39%
COc1ccc(Br)cc1CN1CCN(CCOCCO)CC1	-5.73%
NS(=O)(=O)c1cccc(NC(=O)COc2ncnc3sc(-c4ccccc4)cc23)c1	20.8%
Cc1n[nH]c(=O)nc1N/N=C/c1cccs1	100% (active)
CCN1CCN(CCCCOc2ccccc2F)CC1	6.82%
COc1ccc(OC)c(CN2CCN(Cc3ccccc3OC)CC2)c1	18.2%
COC(=O)c1sc(NC(=O)c2ccccc2C)c(C#N)c1C	-2.84%
COc1ccc(NC(=O)c2cc3n(n2)C(C(F)(F)F)CC(c2ccc(OC)c(OC)c2)N3)cc1OC (stereo not given)	-6.86%
COc1cc(CN2CCN(Cc3ccc(C)cc3)CC2)c([N+](=O)[O-])cc1OC	13.5%
CCOc1ccc(CN2CCCN(C)CC2)cc1	0.42%
